Test results published in the supplement of paper PMC12645437, “Orthogonal IMiD-Degron Pairs Induce Selective Protein Degradation in Cells” (ACS Chemical Biology, 2025).
In all, about 8,300 sequences were measured (“log2 fold change of degron read counts, EGFP-low vs EGFP+ sorted cells (limma voom), compound-induced degradation”: median about -1.1, highest 2% from about 3.2 on). Many of the other results were omitted from the sample, so the highest values are more common in it than they were.

B1: 46F_47E_49E_50I_52G_53H_54G_55F_67L_, Q9UKT9 (peptide)
chain: FECEICGHGFTQKGNLLRHIKL
B2: 46F_47T_49E_50I_52G_53R_54L_55F_67L_, Q9UKT9 (peptide)
chain: FTCEICGRLFTQKGNLLRHIKL
B3: 46L_47W_49N_50Q_52G_53F_54P_55C_67L_, Q9UKT9 (peptide)
chain: LWCNQCGFPCTQKGNLLRHIKL
B4: 46F_47Y_49P_50Q_52G_53A_54W_55F_67L_, Q9UKT9 (peptide)
chain: FYCPQCGAWFTQKGNLLRHIKL
B5: 46F_47E_49N_50V_52G_53A_54H_55F_67L_, Q9UKT9 (peptide)
chain: FECNVCGAHFTQKGNLLRHIKL
B6: 46F_47L_49D_50V_52G_53A_54C_55F_67L_, Q9UKT9 (peptide)
chain: FLCDVCGACFTQKGNLLRHIKL
B7: 46F_47W_49P_50I_52G_53R_54E_55F_67L_, Q9UKT9 (peptide)
chain: FWCPICGREFTQKGNLLRHIKL
B8: 46F_47L_49P_50V_52G_53A_54G_55F_67L_, Q9UKT9 (peptide)
chain: FLCPVCGAGFTQKGNLLRHIKL
B9: 46F_47C_49P_50V_52G_53A_54T_55F_67L_, Q9UKT9 (peptide)
chain: FCCPVCGATFTQKGNLLRHIKL
B10: 46F_47D_49P_50V_52G_53A_54T_55F_67L_, Q9UKT9 (peptide)
chain: FDCPVCGATFTQKGNLLRHIKL
B11: 46F_47F_49P_50V_52G_53A_54T_55F_67L_, Q9UKT9 (peptide)
chain: FFCPVCGATFTQKGNLLRHIKL
B12: 46F_47K_49P_50V_52G_53A_54T_55F_67L_, Q9UKT9 (peptide)
chain: FKCPVCGATFTQKGNLLRHIKL
B13: 46F_47Q_49P_50V_52G_53A_54T_55F_67L_, Q9UKT9 (peptide)
chain: FQCPVCGATFTQKGNLLRHIKL
B14: 46F_47G_49P_50V_52G_53A_54T_55F_67L_, Q9UKT9 (peptide)
chain: FGCPVCGATFTQKGNLLRHIKL
B15: 46F_47M_49P_50V_52G_53A_54T_55F_67L_, Q9UKT9 (peptide)
chain: FMCPVCGATFTQKGNLLRHIKL
B16: 46F_47W_49P_50V_52G_53A_54T_55F_67L_, Q9UKT9 (peptide)
chain: FWCPVCGATFTQKGNLLRHIKL
B17: 46F_47V_49P_50V_52G_53A_54T_55F_67L_, Q9UKT9 (peptide)
chain: FVCPVCGATFTQKGNLLRHIKL
B18: 46F_47L_49P_50V_52G_53A_54T_55F_67L_, Q9UKT9 (peptide)
chain: FLCPVCGATFTQKGNLLRHIKL
B19: 46F_47E_49P_50V_52G_53A_54T_55F_67L_, Q9UKT9 (peptide)
chain: FECPVCGATFTQKGNLLRHIKL
B20: 46F_47N_49P_50V_52G_53A_54T_55F_67L_, Q9UKT9 (peptide)
chain: FNCPVCGATFTQKGNLLRHIKL
B21: 46F_47R_49N_50Q_52G_53H_54P_55F_67L_, Q9UKT9 (peptide)
chain: FRCNQCGHPFTQKGNLLRHIKL
B22: 46F_47W_49P_50I_52G_53R_54R_55F_67L_, Q9UKT9 (peptide)
chain: FWCPICGRRFTQKGNLLRHIKL
B23: 46F_47D_49N_50Q_52G_53R_54P_55F_67L_, Q9UKT9 (peptide)
chain: FDCNQCGRPFTQKGNLLRHIKL
B24: 46F_47T_49E_50V_52G_53A_54K_55F_67L_, Q9UKT9 (peptide)
chain: FTCEVCGAKFTQKGNLLRHIKL
B25: 46F_47V_49P_50I_52G_53H_54V_55F_67L_, Q9UKT9 (peptide)
chain: FVCPICGHVFTQKGNLLRHIKL
B26: 46F_47F_49N_50Q_52G_53H_54R_55F_67L_, Q9UKT9 (peptide)
chain: FFCNQCGHRFTQKGNLLRHIKL
B27: 46F_47T_49S_50V_52G_53H_54M_55F_67L_, Q9UKT9 (peptide)
chain: FTCSVCGHMFTQKGNLLRHIKL
B28: 46F_47H_49P_50V_52G_53A_54T_55F_67L_, Q9UKT9 (peptide)
chain: FHCPVCGATFTQKGNLLRHIKL
B29: 46F_47Y_49P_50V_52G_53A_54T_55F_67L_, Q9UKT9 (peptide)
chain: FYCPVCGATFTQKGNLLRHIKL
B30: 46F_47A_49P_50V_52G_53A_54T_55F_67L_, Q9UKT9 (peptide)
chain: FACPVCGATFTQKGNLLRHIKL

Target: T1, CRBN, Q96SW2
T1 chain: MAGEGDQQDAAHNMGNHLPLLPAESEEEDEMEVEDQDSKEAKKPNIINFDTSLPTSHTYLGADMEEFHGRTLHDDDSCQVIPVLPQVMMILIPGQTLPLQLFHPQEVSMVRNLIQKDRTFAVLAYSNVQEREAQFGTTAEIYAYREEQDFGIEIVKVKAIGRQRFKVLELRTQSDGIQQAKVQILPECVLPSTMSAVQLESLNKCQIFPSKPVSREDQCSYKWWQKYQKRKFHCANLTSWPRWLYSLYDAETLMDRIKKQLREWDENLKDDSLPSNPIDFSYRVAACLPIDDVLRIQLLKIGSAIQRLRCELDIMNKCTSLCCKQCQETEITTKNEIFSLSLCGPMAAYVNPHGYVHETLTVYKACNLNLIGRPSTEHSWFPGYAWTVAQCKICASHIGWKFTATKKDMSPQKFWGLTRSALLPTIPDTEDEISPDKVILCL
Assay: log2 fold change of degron read counts, EGFP-low vs EGFP+ sorted cells (limma voom), compound-induced degradation; higher = more compound-induced degradation of the degron-EGFP fusion; degrons are variants of IKZF1/3 zinc finger 2; compound dose not given here
Conditions: Jurkat, 18 h

[1] = compound: compound 19 (5-tert-butyl-thalidomide)
[2] = compound: compound 22 (5-morpholino-thalidomide)
[3] = compound: compound 33 (diphenyl IMiD analogue)
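Further: pooled lentiviral library of zinc finger degron-EGFP fusions in mCherry-positive Jurkat cells, FACS-sorted after compound exposure, with degron abundance counted by next-generation sequencing.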

Sequence | log2 fold change of degron read counts [1] | log2 fold change of degron read counts [2] | log2 fold change of degron read counts [3] | log2 fold change of degron read counts (compound: thalidomide)
B1 | -3.39 | -3.7 | -2.59 | -2.45
B2 | -2.87 | -2.3 | -0.938 | -0.343
B3 | -0.74 | -1.09 | -1.33 | -1.27
B4 | -0.595 | -1.07 | -0.405 | -1.33
B5 | -2.58 | -2.72 | -0.566 | -0.594
B6 | -1.03 | -2.05 | 0.211 | -0.875
B7 | 0.147 | -0.132 | 1.23 | -0.495
B8 | 1.38 | 0.0992 | 1.5 | 0.959
B9 | 1.17 | 1.86 | 2.81 | 2.11
B10 | 1.07 | -0.459 | 0.762 | 1.24
B11 | 2.59 | 3.54 | 1.59 | 1.17
B12 | -1.61 | -2.57 | -2.5 | -0.961
B13 | 0.396 | 2.89 | 2.57 | 3.79
B14 | 3.66 | 2.4 | 2.06 | 1.12
B15 | -1.09 | 0.0816 | 1.9 | 1.06
B16 | 2.12 | 3.45 | 1.55 | 0.523
B17 | -1.12 | 1.27 | 1.62 | 2.01
B18 | -1.39 | -1.44 | 0.984 | 1.09
B19 | -0.45 | -0.774 | 1.74 | 2.82
B20 | 1.23 | -0.0199 | 1.21 | 0.0692
B21 | -1.26 | -1.57 | -1.18 | -0.69
B22 | -0.549 | 1.78 | -0.519 | -0.365
B23 | -2.11 | -2.72 | -2.47 | -2.01
B24 | 0.575 | 1.8 | -0.259 | 2.77
B25 | -1.93 | -1.85 | -1.17 | -0.831
B26 | -1.77 | -1.83 | -1.97 | -1.98
B27 | -2.72 | -3.24 | -2.66 | -2.24
B28 | 1.14 | 1.21 | 1.72 | -0.00776
B29 | 2.81 | 3.38 | 2.28 | 1.02
B30 | 3.23 | 1.68 | 1.17 | 0.555
